Compounds without any hit were thinned out: in the full panel of roughly 79,000, 15% have a hit. Activity calls are given as the source filed them. No stated cut-off is given here; in the data, active means growth inhibition above about 70%; inactive means the rest.
Key:
[1] = NCI Yeast Anticancer Drug Screen. Data for the wt1 strain (AID 149);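 further: 0% = growth of vehicle-treated wt1 cultures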; details: S. cerevisiae wt1 strain (SPY 50644) growth inhibition, active compounds read high
In short: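 Readout: yeast growth inhibition, normalised to vehicle controls, in the wt1 strain exposed to test compounds.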

[2] = NCI Yeast Anticancer Drug Screen. Data for the rad50EPP+ strain (AID 151);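 further: 0% = growth of vehicle-treated control cultures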; details: S. cerevisiae rad50 mutant strain, active compounds read high
In short: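 Read-out is yeast growth inhibition relative to vehicle; cells used were the rad50EPP+ strain.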

[3] = NCI Yeast Anticancer Drug Screen. Data for the mgt1 strain (AID 153); details: S. cerevisiae mgt1 mutant growth inhibition, active compounds read high
In short: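 Measured: inhibition of mgt1 yeast growth by compound, normalized to vehicle-treated cultures.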

[4] = NCI Yeast Anticancer Drug Screen. Data for the rad50 strain (AID 155);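 further: 0% = growth of vehicle-only cultures of the same strain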; details: S. cerevisiae rad50 strain growth inhibition, active compounds read high
In short: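 Compounds were tested on a yeast strain with an engineered DNA damage repair alteration; the reported value is growth inhibition normalised to vehicle treatment.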

[5] = NCI Yeast Anticancer Drug Screen. Data for the mec2-1 strain (AID 157); details: S. cerevisiae mec2-1 strain, active compounds read high
In short: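 Using mec2-1 yeast: add compound, measure growth, express inhibition versus vehicle-treated cultures.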

[6] = NCI Yeast Anticancer Drug Screen. Data for the rad14 strain (AID 159);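 further: 0% = growth of vehicle-treated control cultures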; details: S. cerevisiae rad14 strain growth inhibition, active compounds read high
In short: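 Compound-treated yeast with a defined DNA-repair lesion; growth inhibition normalised to vehicle-treated cultures.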

[7] = NCI Yeast Anticancer Drug Screen. Data for the sgs1 mgt1 strain (AID 161);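 further: 0% = growth of cultures given vehicle only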; details: S. cerevisiae sgs1 mgt1 strain, active compounds read high
In short: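 Percent growth inhibition was derived by comparing compound-exposed mutant yeast with vehicle-exposed cultures. The strain carries alterations in DNA damage repair.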

[8] = NCI Yeast Anticancer Drug Screen. Data for the CLN2oe strain (AID 163);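 further: 0% = growth of vehicle-only control cultures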; details: S. cerevisiae CLN2oe strain, active compounds read high
In short: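 Whole-cell yeast growth assay. A strain engineered for altered cell-cycle control received compound, and inhibition relative to vehicle-treated cultures was recorded.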

[9] = NCI Yeast Anticancer Drug Screen. Data for the cln2 rad14 strain (AID 165);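 further: 0% = growth equal to vehicle treated cultures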; details: S. cerevisiae cln2 rad14 strain, active compounds read high
In short: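 Yeast strain cln2 rad14, bearing defects in cell cycle control and DNA repair, serves as the test system; values reflect growth inhibition compared with vehicle.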

[10] = NCI Yeast Anticancer Drug Screen. Data for the bub3 strain (AID 167); details: S. cerevisiae bub3 mutant strain, active compounds read high
In short: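 Growth of a checkpoint-deficient yeast mutant is measured after compound exposure. Values represent inhibition relative to vehicle.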

[11] = NCI Yeast Anticancer Drug Screen. Data for the wt2 strain (AID 169);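 further: 0% = growth of vehicle-treated yeast cultures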; details: S. cerevisiae wt2 strain growth inhibition, active compounds read high
In short: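 Treated yeast vs. vehicle-treated yeast: growth inhibition determined.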

[12] = NCI Yeast Anticancer Drug Screen. Data for the mlh1 strain (AID 171);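 further: 0% = growth of vehicle-treated control cultures of the same strain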; details: S. cerevisiae mlh1 strain growth inhibition, active compounds read high
In short: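 A yeast strain with a defined genetic lesion serves as the test organism. Cultures receive compound or vehicle, and growth is measured.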

[13] = NCI Yeast Anticancer Drug Screen. Data for the sgs1 strain (AID 173);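 further: 0% = growth of vehicle-only control cultures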; details: S. cerevisiae sgs1 mutant, active compounds read high
In short: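 A genetically defined yeast mutant is incubated with the test compound, and its growth is compared to that of the same strain given vehicle.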

[14] = NCI Yeast Anticancer Drug Screen. Data for the mlh1 rad18 strain (AID 175); details: S. cerevisiae mlh1 rad18 strain growth inhibition, active compounds read high
In short: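 Steps: expose repair-defective yeast to compound; measure growth; express inhibition against vehicle-treated controls.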

[15] = NCI Yeast Anticancer Drug Screen. Data for the rad18 strain (AID 177); details: S. cerevisiae rad18 mutant growth inhibition, active compounds read high
In short: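 Measured value is growth inhibition of a yeast strain bearing a DNA repair alteration, referenced to vehicle-treated cells.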

[16] = at 5.0 µM (retest, dose inferred, filed as 0.5)
[17] = at 50.0 µM (retest, dose inferred, filed as 5.0)

Measured: growth inhibition

CCCCc1nnc(NS(=O)(=O)c2ccc(C)cc2)s1
inactive: [1]; at 1.2 µM -35% | [1]; at 3.7 µM -32% | [1]; at 11.0 µM -18% | [1]; at 33.0 µM 19% | [2]; at 1.2 µM -29% | [2]; at 3.7 µM -34% | [2]; at 11.0 µM -30% | [2]; at 33.0 µM -21% | [2]; at 100.0 µM -35% | [3]; at 1.2 µM -25% | [3]; at 3.7 µM -28% | [3]; at 11.0 µM -12% | [3]; at 33.0 µM 25% | [4]; at 1.2 µM -15% | [4]; at 3.7 µM -13% | [4]; [16] 48% | [4]; at 11.0 µM 0% | [4]; at 33.0 µM 45% | [5]; at 1.2 µM -21% | [5]; at 3.7 µM -19% | [5]; at 11.0 µM -3% | [5]; at 33.0 µM 31% | [5]; at 50.0 µM 50.3% | [6]; at 1.2 µM -51% | [6]; at 3.7 µM -45% | [6]; at 11.0 µM -34% | [6]; at 33.0 µM 6% | [7]; [16] -24% | [7]; [17] 31% | [8]; at 1.2 µM 0% | [8]; at 3.7 µM 2% | [8]; at 11.0 µM 15% | [8]; at 33.0 µM 20% | [9]; [16] 35% | [9]; [17] 56% | [9]; at 50.0 µM 49.5% | [10]; at 1.2 µM -4% | [10]; at 3.7 µM 9% | [10]; [16] 27% | [10]; at 11.0 µM 15% | [10]; at 33.0 µM 47% | [10]; [17] 61% | [10]; at 50.0 µM 68.2% | [11]; at 1.2 µM -28% | [11]; at 3.7 µM -22% | [11]; at 11.0 µM -10% | [11]; at 33.0 µM 20% | [12]; at 1.2 µM -32% | [12]; at 3.7 µM -43% | [12]; at 11.0 µM -24% | [12]; at 33.0 µM 23% | [13]; at 1.2 µM -13% | [13]; at 3.7 µM -22% | [13]; at 11.0 µM -6% | [13]; at 33.0 µM 31% | [14]; at 50.0 µM 59.1% | [15]; at 1.2 µM -12% | [15]; at 3.7 µM 4% | [15]; at 11.0 µM 15% | [15]; at 33.0 µM 36%
active: [1]; at 100.0 µM 84% | [3]; at 100.0 µM 85% | [4]; [17] 94% | [4]; at 50.0 µM 72% | [4]; at 100.0 µM 86% | [5]; [16] 70% | [5]; [17] 94% | [5]; at 100.0 µM 81% | [6]; at 100.0 µM 82% | [7]; at 50.0 µM 72% | [8]; at 100.0 µM 87% | [10]; at 100.0 µM 85% | [11]; at 100.0 µM 80% | [12]; at 100.0 µM 74% | [13]; at 100.0 µM 80% | [14]; [16] 77% | [14]; [17] 99% | [15]; at 100.0 µM 86%

COC(=O)C1=C(C(=O)OC)C(C(=O)OC)C(C(=O)OC)C(C(=O)OC)(C(=O)OC)C(C(=O)OC)=C1C(=O)OC (stereo unspecified)
inactive: [1]; at 1.2 µM -11% | [1]; at 3.7 µM -13% | [1]; at 11.0 µM -25% | [1]; at 33.0 µM 1% | [1]; at 100.0 µM 39% | [2]; at 1.2 µM -4% | [2]; at 3.7 µM -4% | [2]; at 11.0 µM -4% | [2]; at 33.0 µM 1% | [2]; at 100.0 µM 27% | [3]; at 1.2 µM -18% | [3]; at 3.7 µM -19% | [3]; at 11.0 µM -17% | [3]; at 33.0 µM 13% | [3]; at 100.0 µM 62% | [4]; at 1.2 µM -10% | [4]; at 3.7 µM -14% | [4]; [16] 25% | [4]; at 11.0 µM 7% | [4]; at 33.0 µM 25% | [4]; at 100.0 µM 62% | [5]; at 1.2 µM -13% | [5]; at 3.7 µM -14% | [5]; [16] 20% | [5]; at 11.0 µM 1% | [5]; at 33.0 µM 16% | [5]; at 50.0 µM 60.5% | [5]; at 100.0 µM 55% | [6]; at 1.2 µM -16% | [6]; at 3.7 µM -20% | [6]; at 11.0 µM -11% | [6]; at 33.0 µM 14% | [9]; at 50.0 µM 33% | [10]; at 1.2 µM -13% | [10]; at 3.7 µM -13% | [10]; at 11.0 µM -22% | [10]; at 33.0 µM 18% | [10]; at 50.0 µM 54.5% | [10]; at 100.0 µM 35% | [11]; at 1.2 µM -22% | [11]; at 3.7 µM -18% | [11]; at 11.0 µM -17% | [11]; at 33.0 µM 1% | [11]; at 100.0 µM 58% | [12]; at 1.2 µM -16% | [12]; at 3.7 µM -23% | [12]; at 11.0 µM -18% | [12]; at 33.0 µM -1% | [12]; at 100.0 µM 39% | [14]; [16] 26% | [14]; at 50.0 µM 67.4% | [15]; at 1.2 µM -20% | [15]; at 3.7 µM -21% | [15]; at 11.0 µM -5% | [15]; at 33.0 µM 17% | [15]; at 100.0 µM 51%
active: [4]; [17] 93% | [4]; at 50.0 µM 77.9% | [5]; [17] 94% | [6]; at 100.0 µM 73% | [7]; [16] 96% | [7]; [17] 99% | [7]; at 50.0 µM 80.1% | [9]; [16] 88% | [9]; [17] 97% | [10]; [16] 95% | [10]; [17] 99% | [14]; [17] 87%

NC(=O)C(=O)NNc1ccccc1
inactive: [3]; at 1.2 µM 5% | [3]; at 3.7 µM 10% | [3]; at 11.0 µM 28% | [4]; at 1.2 µM 1% | [4]; at 3.7 µM 6% | [4]; [16] 9% | [4]; at 11.0 µM 31% | [4]; [17] 49% | [5]; at 1.2 µM 0% | [5]; at 3.7 µM 6% | [5]; [16] -1% | [5]; at 11.0 µM 48% | [5]; [17] 4% | [6]; at 1.2 µM 1% | [6]; at 3.7 µM 0% | [6]; at 11.0 µM 13% | [6]; at 33.0 µM 66% | [7]; [16] 8% | [8]; at 1.2 µM -3%
active: [3]; at 33.0 µM 76% | [3]; at 100.0 µM 97% | [4]; at 33.0 µM 75% | [4]; at 50.0 µM 95.5% | [4]; at 100.0 µM 97% | [5]; at 33.0 µM 81% | [5]; at 50.0 µM 83.8% | [5]; at 100.0 µM 97% | [6]; at 100.0 µM 98% | [7]; [17] 78% | [7]; at 50.0 µM 90.5%

Reference: PubChem BioAssay (NCI)
